Screening data deposited in PubChem by National Center for Advancing Translational Sciences (NCATS).
Compounds with a hit are over-represented: about 7.5% of the library has one in this group of screens.
VACV mCherry inh: inhibitors of vaccinia virus infection (mCherry reporter signal) | Vaccinia virus mCherry reporter infection, fluorescence | Potency, µM (titrated, usually from 36.5 µM), without a hit: at the highest dose activity change, negative = inhibition, hits mostly inhibitors | 310,000 compounds, 0.63% hits; calls by dose curve; tested in A549 cells; note: potency is the fitted concentration of half-maximal effect; nearly all actives have a fitted effect of over 35% in size
HCV inh: HCV inhibition; 340,000 compounds, 3.4% hits; Potency, µM (series often up to 41.8 µM), without a hit: top-dose activity change, negative = inhibition, most hits filed as inhibitors; Huh7.5.1 HCVcc-Cre infection, luciferase reporter, 44 h; note: potency is the fitted concentration of half-maximal effect
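Reporter virus HCVcc-Cre (~0.5 moi) infects cells exposed to compound; seeding density 1,000 cells/well with 4 h settling beforehand. Luminescence, 15 sec read, taken 44 h post-infection following a 15 min RT substrate incubation.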
Giardia FBPA inh: inhibitors of Giardia lamblia fructose-1,6-bisphosphate aldolase | A8B2U2 | purified Giardia FBPA | Potency, µM (series often up to 59.6 µM), inactives show at the highest dose activity, negative = inhibition, most hits filed as inhibitors | 290,000 compounds, 0.71% hits; note: potency is the fitted concentration of half-maximal effect; nearly all actives have a fitted effect of over 55% in size
Target sequence (A8B2U2 whole entry, looked up): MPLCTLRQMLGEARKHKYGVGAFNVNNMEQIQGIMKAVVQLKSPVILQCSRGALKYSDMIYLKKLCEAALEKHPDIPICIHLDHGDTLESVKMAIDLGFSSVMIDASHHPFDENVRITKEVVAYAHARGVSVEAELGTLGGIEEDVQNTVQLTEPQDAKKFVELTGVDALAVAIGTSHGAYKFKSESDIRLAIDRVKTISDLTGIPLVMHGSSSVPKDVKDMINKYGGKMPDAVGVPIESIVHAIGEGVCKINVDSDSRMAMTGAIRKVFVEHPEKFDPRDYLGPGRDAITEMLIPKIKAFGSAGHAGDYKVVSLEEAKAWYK
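40 nM FBPA preincubated 10 min at RT with compound (up to 57.5 uM final), then substrate plus GAPDH/TPI/NAD/arsenate coupling and diaphorase/resazurin added. Fluorescence read after 20 min at RT, 525/598 nm.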
FMDV inh: antivirals against foot and mouth disease virus. FMDV antiviral cell-based qHTS. Potency, µM (top dose mostly 57.9 µM), for the others: at the highest dose activity change, negative = inhibition, actives largely listed as inhibitors. 410,000 compounds, 1.2% hits. AID 1159524; calls by dose curve; tested in HEK293T cells; note: read-out not given here; potency is the fitted concentration of half-maximal effect; nearly all actives have a fitted effect of over 45% in size
HCMV inh: inhibitors of human cytomegalovirus. HFF cells, HCMV-luciferase reporter, 72 h; stronger effect = lower value. activity change, negative = inhibition, % at 57.5 µM. 410,000 compounds, 4.5% hits; in the data active = activity change below about -60%; inconclusive = no clear call, values can overlap the other calls; inactive = above about -39%
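Two compound doses tested in HFFs infected with HCMV-luciferase, MOI 1 PFU/cell, 72 h at 37C. Lysate luminescence read with OneGlo; data normalized against buffer-only and 10uM Salinomycin inhibitor controls.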
Vaccinia Venus: vaccinia inhibition (Venus reporter) | Vaccinia virus Venus reporter expression, fluorescence | Potency, µM (series often up to 36.5 µM), inactives show top-dose activity change, negative = inhibition, hits mostly inhibitors | 330,000 compounds, 0.46% hits; calls by dose curve; tested in A549 cells; note: potency is the fitted concentration of half-maximal effect; nearly all actives have a fitted effect of over 30% in size
Starred values were filed as active, the others as inactive; i = inactive; ? = inconclusive; nt = no result shown. Unless noted, calls come from the whole dose curve; as a rule, active = well fitted curve in the direction sought with a large enough effect; inconclusive = small, poorly fitted or top-dose-only effect, or another doubt; inactive = no such curve, though single readings can be large; an effect the other way counts as inactive or inconclusive. % is set by controls: 0 for no effect and ±100 for the full control effect.

SMILES	VACV mCherry inh	HCV inh	Giardia FBPA inh	FMDV inh	HCMV inh	Vaccinia Venus
COc1cc(NC(=O)Cn2c(C)cc(C)c(C#N)c2=O)cc(OC)c1	-10%	nt	nt	-10%	8	-8%
S=C(NCCc1ccccc1)Nc1ccc(Br)cn1	i	-20%	-7%	-12%	-102*	-14%
CCc1ccc2[nH]c(=O)c(CN(Cc3ccccc3)C(=O)Nc3ccccc3OC)cc2c1	nt	2.5µM*	-4%	-17%	?	nt
O=C(Nc1cccc2ncccc12)c1ccc(OCc2ccccc2)cc1	nt	16µM*	-2%	?	?	nt
CC1CCN(S(=O)(=O)c2ccc3c(c2)N(CC(=O)NCc2ccccc2)C(=O)CO3)CC1	-23%	nt	nt	?	-9	-9%
O=C(O)c1cc2c(ncc3c(=O)n(-c4ccccc4)[nH]c32)s1	i	nt	nt	-17%	-10	8%
COc1cccc(C(c2nnnn2-c2c(C)cccc2C)N2CCC(n3c(=O)[nH]c4ccccc43)CC2)c1OC (stereo not given)	-6%	nt	nt	?	?	-21%
Cc1noc(C)c1-c1ccc2ncnc(NCc3ccc4c(c3)OCO4)c2c1	nt	nt	-8%	nt	nt	nt
O=C(c1cc(Cl)ccc1Cl)N1CCN(c2ccccn2)CC1	-9%	1%	9%	?	?	-5%
Clc1ccc2nc3ccccn3c2c1	nt	10µM*	0%	24%	8	nt
C=CCn1c(C)cc(C2=NNC(=NC(C)(C)C)SC2)c1C	-18%	?	-3%	?	-85*	-25%
CN(C)CC(CCC(CN(C)C)C(O)(c1ccccc1)c1ccccc1)C(O)(c1ccccc1)c1ccccc1 (stereo not given)	?	11µM*	3%	-17%	-98*	-12%
NCCCCCc1nnc(SCc2ccccc2Cl)o1	nt	-20%	0%	?	-76*	nt
CC(C)(C)[C@@H](O)C(Cc1ccc(Cl)cc1)n1cncn1 (stereo not given in full)	nt	nt	5%	nt	nt	nt
CC1CN(C(=O)CCC(=O)NCc2cccs2)c2ccccc2O1 (stereo not given)	-9%	nt	nt	-7%	-2	-10%
CN(C)C=Nc1ncc2c3ccccc3n(CCN(C)C)c2c1C#N	nt	-6%	-5%	1%	-98*	-11%
Cc1nnc(-c2ccco2)c2cn(-c3cccc(Br)c3)nc12	-6%	?	2%	22µM*	-29	-2%
Cc1ccc(NC(=O)CSC(C)c2nc3ccccc3c(=O)[nH]2)cc1 (stereo not given)	-18%	-27%	?	-9%	-14	-19%
C/C(=N\NC(=O)COc1ccccc1-c1ccccc1)c1ccc(O)cc1O	nt	11µM*	12%	0%	-76*	nt
Cc1cccc(OCCCC(=O)NC(C)C)c1	nt	?	9%	7%	41	11µM*
Cc1cccc(N2CCN(S(=O)(=O)c3ccc4c(c3)CC(C)N4C(=O)C3CC3)CC2)c1C (stereo not given)	nt	?	6%	?	-61*	nt
C[C@H]1CCCC(=O)CCC/C=C/c2cc(O)cc(O)c2C(=O)O1	-11%	8%	4%	?	-99*	-8%
COc1ccc(/C=C2\C(=O)N(c3c(Cl)cc(Cl)cc3Cl)N=C2NC(=O)c2cccc([N+](=O)[O-])c2)cc1	i	-23%	9%	11µM*	nt	1%
Cc1cc(C(=O)N2CCN(c3cccc(C)c3C)CC2)c2c(C)nn(-c3ccccc3)c2n1	-10%	nt	nt	0%	10	-11%
NC(=S)Nc1cccc2cc3ccccc3cc12	nt	?	-10%	54%	-105*	nt
SMILES	VACV mCherry inh	HCV inh	Giardia FBPA inh	FMDV inh	HCMV inh	Vaccinia Venus
Cn1nc(-c2cccnc2)nc2c(=O)n(C)c(=O)nc1-2	3.2µM*	nt	nt	nt	nt	2.5µM*
Nc1c(C(=O)OC2CCCCC2)c2nc3ccccc3nc2n1CC1CCCO1 (stereo not given)	nt	10µM*	-3%	-16%	-12	nt
Nc1nnc(-c2ccccc2)s1	nt	2%	-1%	14%	65	nt
O=C(Nc1ccnn1C1CCN(C(=O)c2cc(Cl)ccc2F)CC1)C1CCOC1 (stereo not given)	nt	12%	-6%	1%	-12	nt
O=C(c1ccc(OCC2CCCO2)cc1)N1CCN(S(=O)(=O)c2cccc(F)c2)CC1 (stereo not given)	-4%	-22%	nt	-18%	0	-6%
COc1ccccc1N(CCC#N)C(=O)COC(=O)CCC(=O)c1ccc(F)cc1	nt	3%	nt	-8%	0	nt
C/C1=C\[C@@H](C)C/C=C/[C@H]2[C@@H]3O[C@]3(C)[C@@H](C)[C@H]3[C@H](Cc4c[nH]c5ccccc45)NC(=O)[C@]32C(=O)/C=C/C(=O)[C@@H]1O	?	7%	-10%	32µM*	nt	?
COc1ccc(C(=O)NNC(=O)CSc2nnnn2-c2cc(OC)cc(OC)c2)cc1	i	11µM*	3%	-1%	8	-19%
CCCNC(=O)c1cccc(Cn2nc(C)c(Br)c2C)c1	-6%	?	2%	-19%	25	-17%
Cc1ccc(C)c(S(=O)(=O)NCCOc2nc(NC(C)C)nc(NC(C)C)n2)c1	-24%	-29%	2%	nt	2	-16%
CCOC(=O)c1cc(-c2ccccc2)n(CC(=O)NCc2ccccc2OC)c1C	-13%	nt	nt	-10%	-61*	-12%
COCC1CCCN(Cc2ccc3c(c2)CN(C(=O)c2cnn(C(C)C)c2)CCO3)C1 (stereo not given)	-10%	nt	nt	-11%	nt	3%
S=C(NCCNC(=S)Nc1ccccc1Cl)Nc1ccccc1Cl	-10%	?	?	24%	?	-3%
CN=c1scc(-c2cccs2)n1/N=C/c1ccccc1O	?	13µM*	21%	4µM*	-98*	?
NC(=S)NC(=O)/C=C/c1ccccc1	?	?	3%	26%	-67*	?
Cc1ccc2c(c1)ncc[n+]2CC(=O)c1ccc(F)cc1	-11%	nt	nt	nt	nt	-8%
CCOC(=O)CNC(=O)c1cccnc1Oc1ccc(Cl)cc1	-1%	19%	0%	-9%	-24	-20%
CCCOc1ccc(-c2nnc(-c3ccncc3)o2)cc1	nt	11µM*	-2%	5%	23	nt
O=C(c1cnc2ccccn2c1=O)N1CCCc2ccccc21	nt	-3%	3%	0%	-64*	nt
COCCn1c(C)cc(C(=O)COC(=O)c2cccc(O)c2)c1C	nt	-17%	-1%	11µM*	-36	nt
